RORgamma inh – ROR gamma (mouse) transcription inhibition | 5.4% of 310,000 active | P51450 | AID 2551 | Drosophila S2 Gal4-RORgamma UAS-luciferase reporter, 20 h | Potency, µM (series often up to 53.6 µM), actives largely listed as inhibitors; also: nearly all actives have a fitted effect of over 60% in size
Target sequence (P51450 whole entry, looked up, the tested form may be a part): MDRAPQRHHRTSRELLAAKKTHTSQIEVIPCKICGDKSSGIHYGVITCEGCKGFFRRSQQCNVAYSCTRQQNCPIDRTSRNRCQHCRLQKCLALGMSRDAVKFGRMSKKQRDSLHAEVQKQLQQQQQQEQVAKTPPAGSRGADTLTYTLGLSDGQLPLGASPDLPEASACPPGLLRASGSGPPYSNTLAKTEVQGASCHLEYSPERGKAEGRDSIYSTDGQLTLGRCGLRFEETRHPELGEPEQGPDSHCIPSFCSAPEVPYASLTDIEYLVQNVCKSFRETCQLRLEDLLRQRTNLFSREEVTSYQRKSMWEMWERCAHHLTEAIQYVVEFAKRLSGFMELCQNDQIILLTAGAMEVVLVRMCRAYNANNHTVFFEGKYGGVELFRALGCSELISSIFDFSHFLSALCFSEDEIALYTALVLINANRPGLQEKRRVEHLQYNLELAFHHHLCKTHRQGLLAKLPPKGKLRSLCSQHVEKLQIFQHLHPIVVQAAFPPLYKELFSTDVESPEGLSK
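Drosophila Schneider cells stably carrying a metallothionein-driven Gal4 DBD–ROR gamma fusion and a UAS-Photinus luciferase reporter were exposed to compound for 1 hr, then induced with copper sulfate (700 uM final) for 20 hr at ambient temperature before luminescence reading.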
TDP1 cell CPT – growth inhibition of DT40 Tdp1-/-;hTDP1 cells with camptothecin (screen for TDP1 inhibitors); chicken DT40 Tdp1-/-;hTDP1 cells + 20 nM CPT, ATP luminescence, 48 h; Potency, µM (series often up to 46.2 µM), usual class: inhibitors; 12% of 420,000 active; also: nearly all actives have a fitted effect of over 55% in size
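Chicken DT40 Tdp1-/- cells complemented with human TDP1, 400 cells/well, exposed to compounds plus 20 nM camptothecin for at least 48 h at 37 C; viability read as ATP content by CellTiter-Glo luminescence.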
IL1B secr inh – inhibitors of inflammasome signaling (IL-1 beta secretion). activity change, % at 57.5 µM. THP-1 LPS/ATP IL-1B secretion, AlphaLISA, 16 h; hits give low values. 4.7% of 360,000 active; in the data active = activity change below about -50%; inconclusive = mostly about -30% to -49%
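THP-1 cells pretreated 1 hr with compounds (up to 57.5 uM final), then stimulated with LPS (250 ng/mL final) plus ATP (1.25 mM final); secreted IL-1B measured by AlphaLISA after 16 hr, decreased signal indicating inhibition.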
VP16 counter – counter-screen for ROR gamma inhibitors: Gal4-VP16 reporter | Drosophila S2 Gal4-VP16 UAS-luciferase, luminescence, 20 h | Potency, µM (highest dose often 53.6 µM), actives largely listed as inhibitors | 3.5% of 310,000 active;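 also: Gal4-VP16 expression switched on by copper sulfate through the metallothionein promoter; nearly all actives have a fitted effect of over 50% in size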
LDHA inh – inhibitors of human lactate dehydrogenase A; P00338; purified LDHA, NADH/diaphorase-resazurin fluorescence; hits give low values; activity change, % (values are at about 110 or 230 µM); 0.15% of 480,000 active; in the data active = activity change below about -30%; inconclusive = mostly about -25% to -30%
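LDH5 2 nM; NADH 0.06 mM, pyruvate 0.2 mM; 200 mM Tris pH 7.4, EDTA, Tween-20; 5 min RT. Detection: diaphorase 0.133 mg/mL + resazurin 37 µM, fluorescence ex540/em590 at 0 and 20 min; normalized to enzyme-free and DMSO wells.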
DT40 TDP1 no CPT – qHTS for Inhibitors of human tyrosyl-DNA phosphodiesterase 1 (TDP1): qHTS in cells in absence of CPT. DT40 Tdp1-/- hTDP1 cells, no CPT, ATP luminescence, 48 h. Potency, µM (top dose mostly 46.2 µM), hits mostly inhibitors. 15% of 420,000 active; also: nearly all actives have a fitted effect of over 55% in size
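Luminescent ATP content (CellTiter-Glo) served as the growth readout. Knockout chicken DT40 cells expressing human TDP1 were exposed to compounds without camptothecin for a minimum 48 hr at 37 °C.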
A number is an active result; n = inactive; u = inconclusive; x = not tested or not shown; ! = repeats disagree; [ ] = remark or other dose. The list is not random: actives were taken first. Their share in the collection is about 18%. Unless noted, calls follow the shape of the dose curve; as a rule, active = well fitted curve in the direction sought with a large enough effect; inconclusive = small, poorly fitted or top-dose-only effect, or another doubt; inactive = no such curve, though single readings can be large; an effect the other way counts as inactive or inconclusive.

SMILES	RORgamma inh	TDP1 cell CPT	IL1B secr inh	VP16 counter	LDHA inh	DT40 TDP1 no CPT
O=C(c1ccc(-c2ccccc2Cl)o1)N1CCC1	x	n	n	x	n	u
COc1ccc(-c2csc(NC(C)c3nc4cc(Cl)c(N5CCCCC5)cc4n3CCOCCO)n2)cc1 (stereo not drawn)	x	13µM	n	x	n	u
Cc1c(NC(=O)c2ccccc2)cc(C(C)C)c(O)c1S(=O)(=O)c1ccc(Cl)cc1	x	21µM	x	x	n	u
CCOc1ccc(NC(=S)c2ccc3ccccc3n2)cc1	6.31µM	u	n	u	n	u
O=C(CSc1nc2ccccc2nc1N1CCCC1)NC1CCCC1	x	x	x	x	n	x
Cc1ccccc1C(=O)NC(NC(=O)c1ccccc1C)c1ccccc1	x	x	x	x	n	x
COC(=O)c1cccc(C(=O)NCCc2ccccc2)c1	x	x	x	x	n	x
CSC1=C(C#N)C(c2sccc2C)CC(=O)N1 (stereo not drawn)	n	u	-76	n	n	n
CCc1ccc(C(=O)N2CCCC2)cc1	x	x	x	x	n	x
COc1cccc(OC)c1OCc1ccon1	x	x	x	x	n	x
CN1CCN(C(=O)CN2C(=O)NC(C)(c3ccc4ccccc4c3)C2=O)CC1 (stereo not drawn)	x	n	n	x	n	n
COC(=O)Cc1c(C)c2ccc(OCC(=O)N3CCC(C)CC3)c(C)c2oc1=O	n	13µM	n	n	n	15µM
Cc1ccc(SCC(=O)c2c(C)nc3ccccn23)cc1	n	21µM	u	n	n	10µM
COc1cccc(CN2CCC(Oc3ccc(C(=O)N4CCCCC4)cc3)CC2)c1	n	n	n	n	n	n
Cc1ccc(S(=O)(=O)N2C[C@@H](C)[C@]3(C2)[C@H](O)[C@H](OC(=O)NC2CC2)C[C@H]2C(=O)N(c4ccccc4)C(=O)[C@H]23)cc1	x	u	u	x	n	u
CN1CCN(C(=O)/C(=C/c2cn(S(=O)(=O)N(C)C)c3ccccc23)NC(=O)c2ccccc2)CC1	n	n	u	n	n	n
CCn1c(SCC(=O)Nc2ccc(Cl)cc2)nc2nc3c(cc2c1=O)CCCC3	14µM	u	-64	13µM	n	u
c1ccc(-c2csc(Nc3ccccn3)n2)cc1	u	n	-55	u	n	u
CCN(C(=O)C1CCN(S(=O)(=O)c2ccc3c(c2)CCCN3C(C)=O)CC1)c1cccc(C)c1	x	u	x	x	n	23µM
N=C(N)SCc1cccc2c(=O)cc(-c3ccccc3)oc12	x	4.47µM	x	x	n	7.08µM
CCOc1ccc(-n2c(C)nc3cc(C(=O)NCCC4=CCCCC4)ccc32)cc1	x	18.4µM	x	x	n	16.4µM
CCOC(=O)CNC(c1ccccc1)c1cc(Br)ccc1NC(=O)c1cccc(Cl)c1 (stereo not drawn)	x	u	x	x	n	23.1µM
Cc1ccc(S(=O)(=O)NNC(=O)c2ccccc2O)cc1	11µM	n	n	n	n	n
CCOC(=O)c1cnc2ccc(Cl)cc2c1Nc1ccc(N2CCOCC2)cc1	x	15µM	x	x	n	15µM
COc1ccc(C(C)(NC(C)=O)c2nc(-c3ccc(F)cc3OC)cs2)cc1 (stereo not drawn)	x	15µM	n	x	n	13µM
SMILES	RORgamma inh	TDP1 cell CPT	IL1B secr inh	VP16 counter	LDHA inh	DT40 TDP1 no CPT
CCOc1ccccc1C(=O)N[C@H](C(=O)OCc1cc(=O)oc2cc(C)ccc12)C(C)C	n	6.51µM	-55.3	n	n	16.4µM
COc1ccc(SN=C2C(C)=CC(=O)C=C2C)cc1	n	u	u	n	n	9.2µM
CCOC(=O)c1cc(-c2cccs2)nc2c1c(C)nn2-c1ccccn1	1.8µM	15µM	-79	7.1µM	n	15µM
CCN(CC)C(=O)N1CCC(NC(=O)c2ccc(C(C)(C)C)cc2)CC1	u	u	n	n	n	23µM
CC(=O)c1ccc(N=Nc2ccc(C)cc2)cc1	10µM	n	n	u	n	n
COc1ccc(C(=O)Nc2cccc(NC(=O)c3cccs3)c2)cc1	n	u	u	n	n	u
CCc1cc(C(=O)Nc2cc(Cl)ccc2N2CCN(C)CC2)sc1C	x	u	n	x	n	23µM
COc1ccc(-c2coc3c(C(=O)Nc4ccc(OC)nc4)cccc23)c(C)c1	x	18µM	n	x	n	21µM
O=C(NC(=S)N1CCN(c2ccccc2)CC1)c1c(F)cccc1F	0.708µM	n	n	1.41µM	n	n
CCOC(=O)Cc1ccc(Nc2nc(NCc3ccccc3)nc3ccsc23)cc1	x	23.1µM	n	x	n	14.6µM
Cn1cc(S(=O)(=O)N2CCCC(C(=O)Nc3nn(Cc4ccccc4Cl)cc3Cl)C2)cn1 (stereo not drawn)	x	x	x	x	n	x
C=CCc1cccc(/C=N/NC(=O)c2ccccc2Br)c1O	1.4µM	u	n	4µM	n	u
O=C1c2ccccc2C(c2nnnn2-c2ccc3c(c2)OCCO3)N1Cc1ccccc1 (stereo not drawn)	x	u	n	x	n	u
COc1ccc(C(C(=O)NCc2ccccc2)n2c(-c3ccncc3)nc3ccccc32)cc1 (stereo not drawn)	x	u	n	x	n	u
COc1ccccc1N(C)S(=O)(=O)c1ccc(C(=O)Nc2cccc(C)c2C)cc1	x	x	x	x	n	x
Cc1ccc(NC(=O)Cc2c(Cl)cccc2Cl)cc1S(=O)(=O)N(C)C	n	u	n	n	n	16µM
COc1ccccc1CCn1c(=O)c(CCc2ccccc2)nc2cncnc21	n	n	x	n	x	n
COc1ccc(N2CCN(C(=O)c3ccc(CS(=O)c4cccc(C)c4)o3)CC2)cc1 (stereo not drawn)	n	18.4µM	n	n	n	16.4µM
COc1cc(C2CC(=O)N3CN(c4ccccc4C)CSC3=C2C#N)cc(OC)c1OC (stereo not drawn)	n	x	x	n	x	x
CCCCNc1ncnc2c1cnn2Cc1ccc(Cl)cc1	n	9.2µM	n	n	n	6.5µM
CC#CC[N+](C)(C)CCCCCCCCCC	n	2.3µM	-59	n	n	1.8µM
COCCNc1nnc(Cc2ccc(Cl)cc2)c(=O)[nH]1	n	n	n	n	n	n
COc1ccc(C(=O)N(Cc2ccco2)Cc2ccco2)cc1	x	u	x	x	n	u
CC(C)Oc1cccc(C(=O)Nc2cc(Cl)cc(Cl)c2)c1	x	x	x	x	n	x
COc1ccc(-c2noc(N3CCC(C(=O)Nc4ccc(F)cc4)CC3)n2)cc1	n	n	n	n	n	n
SMILES	RORgamma inh	TDP1 cell CPT	IL1B secr inh	VP16 counter	LDHA inh	DT40 TDP1 no CPT
Cc1ccc(N2C(=O)c3ccccc3C2Nc2cccnc2)nc1 (stereo not drawn)	u	14.6µM	n	n	n	25.9µM
CC1=C(C(=O)N(C(C)C)C(C)C)CC(CC(=O)NCC2CCCCC2)C(=O)N1Cc1ccc(C(C)(C)C)cc1 (stereo not drawn)	x	18.7µM	x	x	x	18.7µM
Cc1oc(-c2ccccc2)nc1CN1CCCC1c1nnc2ccccn12 (stereo not drawn)	x	x	x	x	n	x
Cc1ccc(C(=O)Nc2cccc(-c3nc(CNC(=O)c4cccc(N(C)C)c4)c(C)o3)c2)s1	x	n[9.04 µM]	x	x	x	16.4µM
COc1ccc2oc(C(=O)NC3=NCCS3)c(C)c2c1	x	x	x	x	n	x
O=C1N[C@@H](Cc2ccccc2)COC(=O)[C@@H](Cc2ccc(F)cc2)CC/C=C/C[C@@H]1CC(=O)N(CCO)Cc1ccccc1	x	u	n	x	n	u
O=C(Cn1cc(S(=O)(=O)Cc2ccccc2Cl)c2ccccc21)NCc1ccccc1Cl	x	u	x	x	n	u
O=C(NCc1ccc(Cl)cc1Cl)c1ccc2nc[nH]c2c1	n[10 µM]	n	n	n	n	n
O=P(C1=C(N2CCOCC2)/C(=C\c2ccccc2)CC1)(N1CCOCC1)N1CCOCC1	n	n	n	n	n	n

High-throughput results as filed in PubChem BioAssay.
